The values below come from PubChem BioAssay (EPA / NIEHS).

Assay [1] in a line: TOX21_p53_BLA_p2_viability: Viability Assessment in the Tox21 HCT-116 p53 Agonism Beta-lactamase Assay, Phase 2 (AID 2283591).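 Further: compound exposure lasted 16 h at 37 °C; actives lower the ATP signal meaning cytotoxicity.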 The method, boiled down:
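Cytotoxicity readout: CellTiter-Glo ATP luminescence, 30 min at room temperature, after the beta-lactamase read. Cells were HCT116 exposed 16 h at 37C to compounds pin-transferred at 217-fold dilution from DMSO stocks.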

Assay [2] has as its target Cellular tumor antigen p53 (Homo sapiens) (UniProt P04637). Briefly: TOX21_p53_BLA_p2_ratio: Tox21 HCT-116 p53 Agonism Beta-lactamase Assay, Ratio, Phase 2 (AID 2283592). The method, boiled down:
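Read-out is the blue/green (460/530 nm, 405 nm excitation) ratio after 2 h CCF4-AM loading, fitted as gain versus DMSO. Compounds, pinned at 217-fold dilution from DMSO stocks, stayed 16 h on HCT-116 beta-lactamase reporter cells seeded 5 h earlier.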

A short description of assay [3]: TOX21_p53_BLA_p3_viability: Viability Assessment in the Tox21 HCT-116 p53 Agonism Beta-lactamase Assay, Phase 3 (AID 2283593).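 Further: cells exposed to compound for 16 h before reading.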 The procedure, abridged:
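Cellular ATP was quantified by CellTiter-Glo luminescence, read after 30 min at room temperature. Beforehand, HCT116 cells (4000/well) received compound 5 h post-seeding, 217-fold diluted from DMSO, then incubated 16 h at 37C.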

For assay [4], the target named is Cellular tumor antigen p53 (Homo sapiens) (UniProt P04637). Description: TOX21_p53_BLA_p3_ratio: Tox21 HCT-116 p53 Agonism Beta-lactamase Assay, Ratio, Phase 3 (AID 2283596). The procedure, abridged: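 Cells were seeded at 4000/well, rested 5 h at 37C, then dosed with DMSO compound solutions (217-fold dilution) for 16 h. CCF4-AM substrate was loaded for 2 h at room temperature, and the 460/530 nm emission ratio was fitted for gain of signal versus DMSO.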
Sequence of Cellular tumor antigen p53 (Homo sapiens) (P04637 whole entry, looked up): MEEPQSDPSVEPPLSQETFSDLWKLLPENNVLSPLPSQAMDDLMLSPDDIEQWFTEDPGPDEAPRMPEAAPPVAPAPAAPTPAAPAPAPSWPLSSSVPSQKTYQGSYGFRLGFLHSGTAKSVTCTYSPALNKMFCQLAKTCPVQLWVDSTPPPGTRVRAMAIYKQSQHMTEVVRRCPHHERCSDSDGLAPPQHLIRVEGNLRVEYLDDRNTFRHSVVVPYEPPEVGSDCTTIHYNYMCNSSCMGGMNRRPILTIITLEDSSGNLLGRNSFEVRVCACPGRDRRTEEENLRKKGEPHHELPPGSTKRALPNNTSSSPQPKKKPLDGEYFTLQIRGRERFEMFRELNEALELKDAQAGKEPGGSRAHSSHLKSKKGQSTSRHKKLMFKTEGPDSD

The target is the same in assay [5]. Description: TOX21_p53_BLA_p5_ratio: Tox21 HCT-116 p53 Agonism Beta-lactamase Assay, Ratio, Phase 5 (AID 2283599). The procedure, abridged: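 Beta-lactamase reporter ratio (blue 460 nm over green 530 nm, 405 nm excitation) after 2 h CCF4-AM loading, in HCT-116 cells exposed 16 h at 37 C to compounds pinned at 217-fold dilution. Increases relative to DMSO baseline scored.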

Assay [6] in a line: TOX21_p53_BLA_p5_viability: Viability Assessment in the Tox21 HCT-116 p53 Agonism Beta-lactamase Assay, Phase 5 (AID 2283600). The method, boiled down: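 Viability came from CellTiter-Glo ATP luminescence, read after 30 min at room temperature. Before this, HCT-116 p53-bla cells (4000/well) had 16 hours of compound exposure at 37C, with DMSO stocks diluted 217-fold on transfer.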

For assay [7], the target named is Cellular tumor antigen p53 (Homo sapiens) (UniProt P04637). Briefly: TOX21_p53_BLA_p4_ratio: Tox21 HCT-116 p53 Agonism Beta-lactamase Assay, Ratio, Phase 4 (AID 2283601). The procedure, abridged:
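Signal is the blue/green (460nm/530nm) ratio of cleaved versus uncleaved CCF4-AM substrate, read after 2 h substrate loading. Cells were HCT116 carrying the p53-responsive beta-lactamase reporter, dosed 16 h at 37C, 5% CO2; CellTiter-Glo measured in parallel.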

For assay [8], the system named is Thyroperoxidase (TPO), gene 54314. Description: CCTE_Simmons_AUR_rTPO: CCTE's Amplex UltraRed Assay for Thyroperoxidase (TPO) Inhibition, Simmons Lab (AID 2283662).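 Further: potency for loss of signal meaning inhibition of peroxidase activity.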 The method, boiled down:
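Cell-free peroxidase activity assay using rat thyroid gland microsomes with excess H2O2 (300 uM) and 25 uM Amplex UltraRed. Compounds tested from 5 nM to 87.5 uM; fluorescence measured after 30 min at 37C, analysed relative to DMSO baseline.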

Assay [9] in a line: CCTE_Simmons_CellTiterGLO_HEK293T: Viability Assessment in CCTE's Assays for Thyroperoxidase (TPO) Inhibition, Simmons Lab (AID 2283665). The method, boiled down:
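Luminescent ATP readout (CellTiter-Glo, 20 min at room temperature) after 24 hr exposure of HEK293T cells to 5 nM–87.5 uM final compound; signal loss relative to DMSO vehicle indicated cytotoxicity; dichlone titrated as positive control.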
A general note: ATP-based viability assays read luminescence as a measure of living cells.

Assay [10] deals with Luciferin 4-monooxygenase (Photinus pyralis) (UniProt P08659). Briefly: CCTE_Simmons_QuantiLum_inhib_2: CCTE's Firefly Luciferase Inhibition Assay, Simmons Lab (AID 2283767). The method, boiled down:
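Cell-free QuantiLum luciferase, 5 ng/well; compounds 5 nM–87.5 uM final, 8 conc, 0.5% DMSO; 30 min, 37C, dark. Detection reagent (150 uM D-luciferin, 147 uM dATP, CoA, DTT, pH 7.8 final) injected per well, kinetic luminescence. Triplicate biological replicates.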

Assay [11] is described as follows: ACEA_AR_agonist_AUC_viability: ACEA Biosciences xCELLigence Real-Time Cell Analysis on Androgen Receptor Agonism for Viability (AID 2283775).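 On AC50: viability read 80 hours after compound addition.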 The procedure, abridged: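 Viability endpoint from xCELLigence impedance in 22Rv1 prostate cells at 80 h. Eight-point series, 100 uM maximum final.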
Assay [12] in a line: TOX21_p53_BLA_p4_viability: Viability Assessment in the Tox21 HCT-116 p53 Agonism Beta-lactamase Assay, Phase 4 (AID 2283597).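 Further: hits lower the luminescence signal meaning cytotoxicity.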 The procedure, abridged:
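Cytotoxicity as reduced cellular ATP (CellTiter-Glo luminescence, 30 min room temperature), measured in the same wells following the CCF4 FRET p53 reading. Human HCT-116 cells received compounds in DMSO (217-fold dilution) for 16 h.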

A short description of assay [13]: STM_H9_OrnCyssISnorm_ratio: Stemina devTOX quickPredict H9 human embryonic stem cell (hESC)-based Assay for Ornithine (ORN):Cystine (CYSS) Ratio (AID 2283714). The method, boiled down:
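Ratio of internal-standard-normalized ornithine to cystine, measured by UPLC-HRMS in spent media from the last 24 h. H9 cells kept pluripotent, dosed 72 h with daily media and compound renewal; DMSO 0.1% serves as baseline.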

The nature of assay [14]: CEETOX_H295R_MTT_cell_viability: Viability Assessment in the CeeTox HT-H295R MTT Assay (AID 2283718; active means hit-call score of the fitted dose curve at least 0.9, where 1 is the maximum; inactive means score below 0.9). The procedure, abridged: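 MTT reduction (0.5 mg/ml, 4 h at 37 C; absorbance at 570 and 650 nm) gave viability as background-corrected percent change versus controls. H295R cells had 48 h forskolin (10 uM) prestimulation, then 48 h chemical exposure at 0.1% DMSO.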

Inconclusive results are not listed. Active and inactive are the calls of the source. How the source made its calls, unless noted: active means hit-call score of the fitted dose curve at least 0.9, where 1 is the maximum; inconclusive means response in the unintended direction; inactive means score below 0.9.

Sequence of Luciferin 4-monooxygenase (Photinus pyralis) (P08659 whole entry, looked up): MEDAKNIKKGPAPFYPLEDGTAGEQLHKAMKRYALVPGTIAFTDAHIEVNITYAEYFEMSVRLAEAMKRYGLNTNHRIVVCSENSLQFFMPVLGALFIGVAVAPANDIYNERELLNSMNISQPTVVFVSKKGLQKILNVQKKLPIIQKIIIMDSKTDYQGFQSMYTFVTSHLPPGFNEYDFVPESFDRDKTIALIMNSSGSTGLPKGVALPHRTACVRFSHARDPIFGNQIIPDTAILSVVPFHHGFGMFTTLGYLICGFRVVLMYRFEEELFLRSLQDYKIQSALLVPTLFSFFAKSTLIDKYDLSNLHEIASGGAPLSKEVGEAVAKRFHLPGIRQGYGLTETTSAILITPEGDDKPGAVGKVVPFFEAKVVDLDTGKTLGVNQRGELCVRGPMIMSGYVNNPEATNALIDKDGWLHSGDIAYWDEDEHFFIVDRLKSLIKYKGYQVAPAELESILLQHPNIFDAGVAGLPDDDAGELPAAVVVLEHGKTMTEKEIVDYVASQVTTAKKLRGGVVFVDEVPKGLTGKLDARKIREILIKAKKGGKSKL

In the case of `O=S(=O)(O)c1ccccc1C=Cc1ccc(-c2ccc(C=Cc3ccccc3S(=O)(=O)O)cc2)cc1`, the result in assay [1], in [2], in assay [3], in assay [4], in assay [6] and in assay [9] was inactive. In addition, the compound was called inactive in [10]. The AC50 in [5] is 11.4 µM (active); in assay [7], 11.4 µM (active); in assay [8] it was 44.4 µM (active).
As to `O=C1C(N(CO)C(=O)NCO)N(CO)C(=O)N1CO` (stereo not drawn), the result in assay [1], in assay [2], in assay [3], in [4], in assay [6] and in assay [11] was inactive.
On to `O=S(=O)(O)CC(O)CCl` (stereo not drawn), for which the compound was called inactive in assay [1], in [2], in [3], in [4], in [5] and in [7].
With `O=C(O)CCCCCCCCCC(=O)O`, the result in assay [1], in assay [2], in assay [3], in assay [4], in [5] and in assay [6] was inactive. In addition, the outcome in [7] was inactive.
As to `Cc1c(C)c([N+](=O)[O-])c(C(C)(C)C)c([N+](=O)[O-])c1C`, the compound was called inactive in assay [1], in assay [2], in assay [3], in [12] and in [5].
Regarding `NCCCN1CCN(CCCN)CC1`, the compound was called inactive in assay [1], in assay [2], in assay [3], in assay [4], in assay [12] and in assay [5]. Also, the result in [7] was inactive.
Consider `CN(C)c1ccc(N=Nc2ccccc2C(=O)O)cc1`, for which the AC50 was 75.8 µM (active) in assay [1]; 75 µM (active) in assay [3]; 68 µM (active) in assay [12]; 75.8 µM (active) in assay [6]; 37.5 µM (active) in [13]; 6.64 µM (active) in assay [11]. Besides, the result in assay [2], in assay [5] and in assay [7] was inactive.
For the compound `Cc1cc(C)c(C)c(C)c1`, the result in [1], in assay [2], in assay [3], in assay [4], in assay [5] and in assay [7] was inactive.
With `Nc1cccc(C(F)(F)F)c1`, the result in [1], in [2], in assay [3], in assay [4], in assay [12] and in assay [7] was inactive.
For `CC(=O)[C@@]1(O)CC[C@H]2[C@@H]3C[C@H](C)C4=CC(=O)C=C[C@]4(C)[C@@]3(F)[C@@H](O)C[C@@]21C`, the call in assay [1], in [2], in [3], in assay [4], in [12] and in assay [5] was inactive. Besides, the outcome in [7] was inactive.
`CC/C=C\CCOC(=O)CCCCC`: the compound was called inactive in assay [1], in [2], in assay [3], in [4], in assay [5] and in [7].
With `COC(=O)c1ccc2cc(C(=O)OC)ccc2c1`, the outcome in [1], in assay [2], in [3], in assay [12], in [5] and in assay [6] was inactive. In assay [7], the outcome was inactive.
Consider `O=C(O)CC(C(=O)O)C(CC(=O)O)C(=O)O` (stereo not drawn), for which the compound was classed as inactive in assay [1], in [2], in assay [3], in assay [4], in [5] and in [6]. The outcome in assay [7] was inactive.
As for `CC(=O)Nc1nnc(S(N)(=O)=O)s1`, the call in assay [1], in [2], in assay [3], in assay [4], in [5] and in [6] was inactive. For the same compound, the result in assay [7] was inactive.
For the compound `COCC(C)N` (stereo not drawn), the compound was called inactive in [1], in [2], in [3], in assay [4], in assay [5] and in assay [6]. The result in assay [7] was inactive.
As to `O=C1CCCCCN1SSN1CCCCCC1=O`, the call in assay [1], in assay [3], in assay [4], in assay [12], in [6] and in assay [7] was inactive. In addition, in assay [2], the AC50 is 86.6 µM (active).
For the compound `Nc1ccc(-c2ccc(F)cc2)cc1`, the outcome in assay [1], in assay [2], in [3], in [4], in assay [5] and in [7] was inactive.
For the compound `CC1OC1C1CCC2(C)OC2C1` (stereo not drawn), the call in assay [1], in [2], in assay [3], in [4], in assay [12] and in [5] was inactive. For the same compound, the outcome in assay [7] was inactive.
For the compound `CC(=O)Oc1ccc(C)cc1`, the compound was called inactive in assay [1], in assay [2], in assay [3], in [4], in assay [5] and in assay [6]. Also, the outcome in assay [7] was inactive.
For the compound `C=CC(C)(C)C`, the call in assay [1], in assay [2], in assay [3], in assay [4], in assay [5] and in [6] was inactive. In assay [7], the result was inactive.
With `COc1cc(C)ccc1C(C)C`, the outcome in [1], in [2], in assay [3], in assay [4], in assay [5] and in assay [6] was inactive. The result in [7] was inactive.
On to `CC(=O)Nc1ccc2c(c1)Cc1cc(NC(C)=O)ccc1-2`, for which the compound was classed as inactive in assay [1], in assay [2], in [3], in assay [4] and in assay [5].
For `Cc1cc(O)c(Cl)c(C)c1Cl`, the AC50 was 57 µM (active) in assay [1]; 73.9 µM (active) in assay [2]; 57.8 µM (active) in assay [3]; 85 µM (active) in assay [4]; 77.1 µM (active) in [5]; 70.1 µM (active) in [6]. In addition, in [7], the AC50 was 74.9 µM (active).
Regarding `O=C(OCC1CCC2OC2C1)C1CCC2OC2C1` (stereo not drawn), the result in assay [1], in assay [2], in [4], in [12], in [5] and in assay [6] was inactive. Moreover, the concentration at half-maximal activity (AC50) in assay [11] was 9.05 µM (active).
With `CCOC(=O)Cc1cccc2ccccc12`, the compound was classed as inactive in assay [1], in [2], in [3], in assay [12], in assay [5] and in assay [7]. Moreover, in assay [14], the compound was called inactive.
On to `c1ccc(CCCc2ccncc2)cc1`, for which the outcome in assay [1], in assay [2], in assay [4], in assay [6] and in assay [7] was inactive.
With `COC(=O)c1cc(Cl)ccc1[N+](=O)[O-]`, the outcome in assay [1], in [2], in assay [4], in [5] and in assay [7] was inactive.
Turning to `CC(C)CC(O)Cc1ccccc1` (stereo not drawn), the result in assay [1], in [2], in assay [4], in assay [5] and in assay [7] was inactive.
In the case of `CC=CC(=O)N(CC)c1ccccc1C`, the call in assay [1], in assay [2], in [4], in [12], in assay [5] and in assay [7] was inactive.
`N#[N+]c1ccc2c(S(=O)(=O)[O-])cccc2c1O`: the compound was classed as inactive in assay [1], in assay [2], in assay [4], in assay [12], in assay [5] and in assay [6]. Also, the outcome in [7] was inactive.
In the case of `CC(C)CCCC(C)CC=O` (stereo not drawn), the compound was classed as inactive in [1], in assay [2], in assay [12], in assay [5] and in assay [6].

As usually defined, the AC50 is the midpoint of the concentration-response curve, whichever way the signal moves.
